Laboratory results taken from article PMC7862700, “An all-to-all approach to the identification of sequence-specific readers for epigenetic DNA modifications on cytosine”.

Legend:
Assay in all cases: DAPPL (digital affinity profiling via proximity ligation, sequencing); 10 mM Tris-HCl pH 7.5, 50 mM NaCl, 1 mM DTT, 4% glycerol, room temperature, 30 min; GST-TFs on glutathione beads, 16-mer random dsDNA library, 0.1% formaldehyde crosslink after washing; high values mean tight binding
FEV = molecular target: T1, FEV (Homo sapiens, UniProt Q99581 1-238); settings: protein: recombinant; tags: N-terminal GST; dsDNA, one strand shown
T1 sequence: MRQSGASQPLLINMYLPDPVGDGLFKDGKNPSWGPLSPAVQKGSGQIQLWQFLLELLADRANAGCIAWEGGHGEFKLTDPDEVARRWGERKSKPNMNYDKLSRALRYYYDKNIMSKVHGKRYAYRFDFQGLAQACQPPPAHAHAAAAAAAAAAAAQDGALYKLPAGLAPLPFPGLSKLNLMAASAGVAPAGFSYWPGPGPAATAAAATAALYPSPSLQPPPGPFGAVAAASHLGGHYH
In short: (§1)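 Binding signal is defined as a hexamer's read frequency for one factor over its frequency for the tag-only sample. To obtain reads, GST-fused human transcription factors were expressed in yeast, captured on glutathione beads, barcoded with DNA and pooled with that sample. Pools met 200 nmole of a 16-mer random double-stranded DNA library in Tris/NaCl/DTT/glycerol buffer for 30 min at room temperature before washing, 0.1% formaldehyde crosslinking, proximity ligation (BsaI/T4 ligase, 1 h, 37 °C), PCR and Illumina NextSeq500 sequencing.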

ETV5 = ETV5 (Homo sapiens, UniProt P41161 1-510); settings: protein: recombinant; tags: N-terminal GST; dsDNA, one strand shown
In short: as §1

HSF1 = HSF1 (Homo sapiens, UniProt Q00613 1-529); settings: protein: recombinant; tags: N-terminal GST; chain copies: 3; dsDNA, one strand shown
In short: as §1

SPIC = molecular target: T2, SPIC (Homo sapiens, UniProt Q8N5J4 1-248); settings: protein: recombinant; tags: N-terminal GST; dsDNA, one strand shown
T2 sequence: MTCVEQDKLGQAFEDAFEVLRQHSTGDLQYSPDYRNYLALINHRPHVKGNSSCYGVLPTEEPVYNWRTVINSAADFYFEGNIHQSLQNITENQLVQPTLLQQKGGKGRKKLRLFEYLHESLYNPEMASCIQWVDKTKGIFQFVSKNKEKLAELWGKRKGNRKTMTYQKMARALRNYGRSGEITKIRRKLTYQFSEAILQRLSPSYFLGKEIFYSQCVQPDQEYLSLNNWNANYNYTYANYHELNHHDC
In short: as §1

ELF4 = ELF4 (Homo sapiens, UniProt Q99607 1-663); settings: protein: recombinant; tags: N-terminal GST; dsDNA, one strand shown
In short: as §1

ELK4 = molecular target: T3, ELK4 (Homo sapiens, UniProt P28324-2 1-405); settings: protein: recombinant; tags: N-terminal GST; dsDNA, one strand shown
T3 sequence: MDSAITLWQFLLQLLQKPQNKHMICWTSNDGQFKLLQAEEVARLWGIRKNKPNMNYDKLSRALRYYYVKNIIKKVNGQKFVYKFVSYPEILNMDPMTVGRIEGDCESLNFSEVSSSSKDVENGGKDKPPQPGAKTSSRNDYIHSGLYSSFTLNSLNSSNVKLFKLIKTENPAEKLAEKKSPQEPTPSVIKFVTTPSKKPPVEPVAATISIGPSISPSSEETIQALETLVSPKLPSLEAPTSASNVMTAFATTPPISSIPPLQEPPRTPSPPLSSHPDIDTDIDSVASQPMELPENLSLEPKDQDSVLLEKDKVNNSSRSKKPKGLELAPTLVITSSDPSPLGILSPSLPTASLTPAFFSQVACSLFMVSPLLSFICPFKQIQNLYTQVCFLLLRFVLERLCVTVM
In short: as §1

ETV2 = molecular target: T4, ETV2 (Homo sapiens, UniProt O00321 1-342); settings: protein: recombinant; tags: N-terminal GST; dsDNA, one strand shown
T4 sequence: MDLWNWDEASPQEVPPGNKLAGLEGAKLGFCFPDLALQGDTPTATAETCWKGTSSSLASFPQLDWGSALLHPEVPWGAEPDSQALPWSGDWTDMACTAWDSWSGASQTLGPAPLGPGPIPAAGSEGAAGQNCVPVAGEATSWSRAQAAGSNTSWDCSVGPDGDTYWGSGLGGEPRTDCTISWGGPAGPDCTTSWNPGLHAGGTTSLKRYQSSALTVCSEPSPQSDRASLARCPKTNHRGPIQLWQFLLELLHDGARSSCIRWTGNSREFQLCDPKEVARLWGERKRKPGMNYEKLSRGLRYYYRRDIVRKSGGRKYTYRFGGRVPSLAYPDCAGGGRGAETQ
In short: as §1

ELF3 = molecular target: T5, ELF3 (Homo sapiens, UniProt P78545 1-371); settings: protein: recombinant; tags: N-terminal GST; dsDNA, one strand shown
T5 sequence: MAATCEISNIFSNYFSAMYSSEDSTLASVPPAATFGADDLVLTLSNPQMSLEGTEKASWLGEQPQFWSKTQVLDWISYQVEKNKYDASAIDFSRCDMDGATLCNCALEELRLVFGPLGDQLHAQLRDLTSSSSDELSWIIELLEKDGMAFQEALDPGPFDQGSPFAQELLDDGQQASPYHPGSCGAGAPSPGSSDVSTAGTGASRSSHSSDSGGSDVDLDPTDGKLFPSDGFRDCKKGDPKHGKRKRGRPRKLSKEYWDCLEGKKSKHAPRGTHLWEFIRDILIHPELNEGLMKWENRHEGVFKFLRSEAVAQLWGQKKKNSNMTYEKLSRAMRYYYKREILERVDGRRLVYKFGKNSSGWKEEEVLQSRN
In short: as §1

CRX = CRX (Homo sapiens, UniProt O43186 1-299); settings: protein: recombinant; tags: N-terminal GST; dsDNA, one strand shown
In short: as §1

ETV1 = ETV1 (Homo sapiens, UniProt P50549 1-477); settings: protein: recombinant; tags: N-terminal GST; dsDNA, one strand shown
In short: as §1

ERF = molecular target: T6, ERF (Homo sapiens, UniProt P50548 1-548); settings: protein: recombinant; tags: N-terminal GST; dsDNA, one strand shown
T6 sequence: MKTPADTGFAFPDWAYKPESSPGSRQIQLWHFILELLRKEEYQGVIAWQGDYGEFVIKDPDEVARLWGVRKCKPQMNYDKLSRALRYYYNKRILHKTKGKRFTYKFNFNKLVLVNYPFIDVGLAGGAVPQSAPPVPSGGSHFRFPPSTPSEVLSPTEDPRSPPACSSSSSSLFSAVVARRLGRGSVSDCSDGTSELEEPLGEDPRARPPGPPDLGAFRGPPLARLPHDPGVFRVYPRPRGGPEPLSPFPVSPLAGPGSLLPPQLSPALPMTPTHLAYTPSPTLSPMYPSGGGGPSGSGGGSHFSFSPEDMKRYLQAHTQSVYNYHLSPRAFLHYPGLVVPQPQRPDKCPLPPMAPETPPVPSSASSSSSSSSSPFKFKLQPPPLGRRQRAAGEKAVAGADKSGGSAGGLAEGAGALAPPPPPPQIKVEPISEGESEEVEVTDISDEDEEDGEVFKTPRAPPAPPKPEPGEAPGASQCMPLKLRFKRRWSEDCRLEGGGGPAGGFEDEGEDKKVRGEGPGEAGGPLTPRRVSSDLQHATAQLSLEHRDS
In short: as §1

ETV3L = molecular target: T7, ETV3L (Homo sapiens, UniProt Q6ZN32 1-361); settings: protein: recombinant; tags: N-terminal GST; dsDNA, one strand shown
T7 sequence: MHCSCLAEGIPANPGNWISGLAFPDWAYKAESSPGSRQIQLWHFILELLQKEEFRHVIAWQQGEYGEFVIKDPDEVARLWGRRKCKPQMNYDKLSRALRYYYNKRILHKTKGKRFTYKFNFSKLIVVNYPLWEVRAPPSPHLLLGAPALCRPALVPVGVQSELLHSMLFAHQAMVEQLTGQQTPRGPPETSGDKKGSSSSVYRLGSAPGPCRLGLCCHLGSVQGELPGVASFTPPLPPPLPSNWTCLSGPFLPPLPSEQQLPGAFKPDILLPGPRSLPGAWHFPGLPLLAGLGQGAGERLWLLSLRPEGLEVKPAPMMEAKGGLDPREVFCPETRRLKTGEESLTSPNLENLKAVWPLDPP
In short: as §1

ETS2 = molecular target: T8, ETS2 (Homo sapiens, UniProt P15036 1-469); settings: protein: recombinant; tags: N-terminal GST; dsDNA, one strand shown
T8 sequence: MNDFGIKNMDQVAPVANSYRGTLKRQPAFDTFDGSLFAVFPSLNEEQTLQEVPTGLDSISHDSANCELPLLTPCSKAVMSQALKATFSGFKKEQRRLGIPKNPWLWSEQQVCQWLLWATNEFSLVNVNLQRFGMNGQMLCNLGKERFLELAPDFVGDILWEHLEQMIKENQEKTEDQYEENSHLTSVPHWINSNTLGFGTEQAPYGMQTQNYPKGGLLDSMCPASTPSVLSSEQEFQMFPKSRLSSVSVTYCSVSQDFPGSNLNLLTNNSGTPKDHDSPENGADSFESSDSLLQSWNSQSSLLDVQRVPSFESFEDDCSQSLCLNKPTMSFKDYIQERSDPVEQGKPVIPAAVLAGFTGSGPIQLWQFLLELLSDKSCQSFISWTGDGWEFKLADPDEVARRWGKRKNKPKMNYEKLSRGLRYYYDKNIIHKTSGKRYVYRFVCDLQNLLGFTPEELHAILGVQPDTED
In short: as §1

SPDEF = molecular target: T9, SPDEF (Homo sapiens, UniProt O95238 1-335); settings: protein: recombinant; tags: N-terminal GST; dsDNA, one strand shown
T9 sequence: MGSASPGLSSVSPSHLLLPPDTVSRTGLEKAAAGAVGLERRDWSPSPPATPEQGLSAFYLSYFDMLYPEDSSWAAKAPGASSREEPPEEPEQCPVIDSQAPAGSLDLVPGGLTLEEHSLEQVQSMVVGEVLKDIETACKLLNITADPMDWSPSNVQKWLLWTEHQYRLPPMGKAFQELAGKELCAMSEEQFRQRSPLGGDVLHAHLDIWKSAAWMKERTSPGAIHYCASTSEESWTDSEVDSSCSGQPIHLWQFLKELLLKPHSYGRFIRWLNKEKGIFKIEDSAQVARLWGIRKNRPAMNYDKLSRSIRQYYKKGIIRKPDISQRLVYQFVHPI
In short: as §1

ETV7 = molecular target: T10, ETV7 (Homo sapiens, UniProt Q9Y603 1-341); settings: protein: recombinant; tags: N-terminal GST; dsDNA, one strand shown
T10 sequence: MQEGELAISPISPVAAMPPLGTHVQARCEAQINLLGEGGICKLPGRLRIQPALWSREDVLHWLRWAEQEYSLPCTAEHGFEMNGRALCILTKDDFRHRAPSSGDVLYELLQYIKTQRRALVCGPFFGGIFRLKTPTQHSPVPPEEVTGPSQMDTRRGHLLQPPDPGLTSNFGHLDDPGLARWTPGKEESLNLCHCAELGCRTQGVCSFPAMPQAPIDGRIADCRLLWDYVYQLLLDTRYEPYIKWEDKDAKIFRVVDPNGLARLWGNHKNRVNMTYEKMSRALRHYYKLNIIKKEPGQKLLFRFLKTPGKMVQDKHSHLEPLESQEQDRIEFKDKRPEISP
In short: as §1

ELF5 = molecular target: T11, ELF5 (Homo sapiens, UniProt Q9UKW6-2 1-255); settings: protein: recombinant; tags: N-terminal GST; dsDNA, one strand shown
T11 sequence: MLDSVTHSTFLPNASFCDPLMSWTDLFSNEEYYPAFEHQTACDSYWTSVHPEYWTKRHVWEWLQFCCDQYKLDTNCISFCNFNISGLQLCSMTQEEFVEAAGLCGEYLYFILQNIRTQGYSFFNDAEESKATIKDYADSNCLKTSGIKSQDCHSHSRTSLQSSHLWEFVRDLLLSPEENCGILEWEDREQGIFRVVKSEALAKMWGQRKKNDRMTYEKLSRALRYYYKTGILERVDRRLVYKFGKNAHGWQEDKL
In short: as §1

ETV3 = molecular target: T12, ETV3 (Homo sapiens, UniProt P41162-2 1-143); settings: protein: recombinant; tags: N-terminal GST; dsDNA, one strand shown
T12 sequence: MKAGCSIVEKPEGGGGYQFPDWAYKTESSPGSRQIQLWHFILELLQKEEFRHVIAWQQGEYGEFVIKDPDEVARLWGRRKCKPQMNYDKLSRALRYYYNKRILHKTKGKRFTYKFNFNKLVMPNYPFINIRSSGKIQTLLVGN
In short: as §1

ETV6 = ETV6 (Homo sapiens, UniProt P41212 1-452); settings: protein: recombinant; tags: N-terminal GST; dsDNA, one strand shown
In short: as §1

ETV1, sequence (P50549 whole entry): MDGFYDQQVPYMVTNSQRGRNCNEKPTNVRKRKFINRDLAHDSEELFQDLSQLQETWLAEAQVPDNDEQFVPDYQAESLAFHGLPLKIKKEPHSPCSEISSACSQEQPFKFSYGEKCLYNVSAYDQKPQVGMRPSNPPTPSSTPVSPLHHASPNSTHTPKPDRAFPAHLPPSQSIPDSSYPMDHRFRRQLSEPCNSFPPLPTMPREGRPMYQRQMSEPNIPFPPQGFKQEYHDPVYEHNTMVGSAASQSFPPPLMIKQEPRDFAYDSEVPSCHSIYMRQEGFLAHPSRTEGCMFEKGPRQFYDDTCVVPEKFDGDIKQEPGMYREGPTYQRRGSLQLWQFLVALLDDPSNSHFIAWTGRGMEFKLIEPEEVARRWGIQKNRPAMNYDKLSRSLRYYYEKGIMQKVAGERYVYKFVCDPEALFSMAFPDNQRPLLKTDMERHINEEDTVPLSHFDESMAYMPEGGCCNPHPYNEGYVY
HSF1, sequence (Q00613 whole entry): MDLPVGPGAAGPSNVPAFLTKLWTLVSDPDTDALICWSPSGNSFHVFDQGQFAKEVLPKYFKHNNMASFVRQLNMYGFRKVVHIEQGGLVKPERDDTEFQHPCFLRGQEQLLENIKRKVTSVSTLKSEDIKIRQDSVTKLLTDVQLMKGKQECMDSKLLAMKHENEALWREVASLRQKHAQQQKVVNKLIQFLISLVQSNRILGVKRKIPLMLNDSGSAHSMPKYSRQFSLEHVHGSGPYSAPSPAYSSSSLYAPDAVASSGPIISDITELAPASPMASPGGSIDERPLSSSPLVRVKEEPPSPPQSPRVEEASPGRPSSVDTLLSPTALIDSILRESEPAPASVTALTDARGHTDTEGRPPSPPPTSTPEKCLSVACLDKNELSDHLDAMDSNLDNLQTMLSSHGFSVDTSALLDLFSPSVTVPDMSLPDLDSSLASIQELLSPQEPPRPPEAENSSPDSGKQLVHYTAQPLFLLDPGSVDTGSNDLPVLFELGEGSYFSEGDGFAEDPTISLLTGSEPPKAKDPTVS
CRX, sequence (O43186 whole entry): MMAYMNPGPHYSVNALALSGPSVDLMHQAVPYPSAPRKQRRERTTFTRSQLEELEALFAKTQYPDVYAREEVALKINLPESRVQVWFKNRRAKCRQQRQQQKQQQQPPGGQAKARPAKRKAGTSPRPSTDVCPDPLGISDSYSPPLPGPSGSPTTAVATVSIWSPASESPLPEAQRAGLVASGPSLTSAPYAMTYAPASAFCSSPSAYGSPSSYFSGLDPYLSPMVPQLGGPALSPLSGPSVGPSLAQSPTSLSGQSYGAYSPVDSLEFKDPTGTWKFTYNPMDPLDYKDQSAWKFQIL
ETV6, sequence (P41212 whole entry): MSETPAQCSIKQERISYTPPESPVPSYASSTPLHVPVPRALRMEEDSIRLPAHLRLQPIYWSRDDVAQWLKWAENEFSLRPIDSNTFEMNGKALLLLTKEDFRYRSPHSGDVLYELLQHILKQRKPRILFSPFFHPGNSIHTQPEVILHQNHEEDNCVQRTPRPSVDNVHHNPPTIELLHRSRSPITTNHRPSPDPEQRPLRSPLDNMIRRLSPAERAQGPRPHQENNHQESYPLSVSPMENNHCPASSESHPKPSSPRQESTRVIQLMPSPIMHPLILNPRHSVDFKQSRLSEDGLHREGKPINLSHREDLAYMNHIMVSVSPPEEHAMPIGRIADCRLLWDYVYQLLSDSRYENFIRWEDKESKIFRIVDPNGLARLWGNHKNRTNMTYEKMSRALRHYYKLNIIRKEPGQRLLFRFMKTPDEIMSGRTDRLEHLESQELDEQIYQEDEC
ETV5, sequence (P41161 whole entry): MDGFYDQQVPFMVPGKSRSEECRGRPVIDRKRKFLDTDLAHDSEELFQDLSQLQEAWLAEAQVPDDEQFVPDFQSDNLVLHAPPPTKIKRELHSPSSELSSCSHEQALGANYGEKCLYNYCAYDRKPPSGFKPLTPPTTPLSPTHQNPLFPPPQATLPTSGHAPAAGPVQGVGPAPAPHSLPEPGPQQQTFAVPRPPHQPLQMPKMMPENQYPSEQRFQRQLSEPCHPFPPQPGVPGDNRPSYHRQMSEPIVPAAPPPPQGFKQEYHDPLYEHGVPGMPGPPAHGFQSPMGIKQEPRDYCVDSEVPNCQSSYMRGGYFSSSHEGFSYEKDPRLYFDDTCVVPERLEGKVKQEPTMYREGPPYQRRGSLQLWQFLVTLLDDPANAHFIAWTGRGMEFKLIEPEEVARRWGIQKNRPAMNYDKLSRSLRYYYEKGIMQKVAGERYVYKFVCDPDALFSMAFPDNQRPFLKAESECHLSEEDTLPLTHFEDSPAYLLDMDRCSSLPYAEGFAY
ELF4, sequence (Q99607 whole entry): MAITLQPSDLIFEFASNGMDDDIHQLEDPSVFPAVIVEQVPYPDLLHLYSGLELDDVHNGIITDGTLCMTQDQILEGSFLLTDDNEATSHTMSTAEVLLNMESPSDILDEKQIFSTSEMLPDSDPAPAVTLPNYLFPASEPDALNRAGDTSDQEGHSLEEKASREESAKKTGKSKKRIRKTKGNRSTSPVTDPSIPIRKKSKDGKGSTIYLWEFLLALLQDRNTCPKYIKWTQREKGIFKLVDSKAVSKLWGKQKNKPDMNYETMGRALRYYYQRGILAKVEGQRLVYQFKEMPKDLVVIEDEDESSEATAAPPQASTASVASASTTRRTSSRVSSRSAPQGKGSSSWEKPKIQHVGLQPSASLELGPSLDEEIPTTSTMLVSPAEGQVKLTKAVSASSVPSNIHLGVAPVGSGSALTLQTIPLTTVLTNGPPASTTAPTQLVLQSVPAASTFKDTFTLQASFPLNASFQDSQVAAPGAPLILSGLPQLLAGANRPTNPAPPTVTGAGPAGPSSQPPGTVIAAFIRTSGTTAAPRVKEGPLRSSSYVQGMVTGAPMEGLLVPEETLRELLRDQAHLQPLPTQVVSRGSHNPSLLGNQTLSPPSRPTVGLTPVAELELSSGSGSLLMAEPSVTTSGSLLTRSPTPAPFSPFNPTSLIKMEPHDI

With CCTTCT the binding signal (FEV) was 1.59 fold enrichment (6-mer frequency, TF over GST control), the binding signal (ETV5) was 1.59 fold enrichment (6-mer frequency, TF over GST control) and the binding signal (HSF1) was 2.98 fold enrichment (6-mer frequency, TF over GST control). The binding signal (SPIC) was 1.63 fold enrichment (6-mer frequency, TF over GST control), the binding signal (ELF4) was 1.76 fold enrichment (6-mer frequency, TF over GST control) and the binding signal (ELK4) was 1.68 fold enrichment (6-mer frequency, TF over GST control). The binding signal (ETV2) was 1.65 fold enrichment (6-mer frequency, TF over GST control), the binding signal (ELF3) was 1.54 fold enrichment (6-mer frequency, TF over GST control) and the binding signal (CRX) was 1.92 fold enrichment (6-mer frequency, TF over GST control). The binding signal (ETV1) was 1.63 fold enrichment (6-mer frequency, TF over GST control), the binding signal (ERF) was 1.5 fold enrichment (6-mer frequency, TF over GST control) and the binding signal (ETV3L) was 1.62 fold enrichment (6-mer frequency, TF over GST control). The binding signal (ETS2) was 1.53 fold enrichment (6-mer frequency, TF over GST control), the binding signal (SPDEF) was 1.84 fold enrichment (6-mer frequency, TF over GST control) and the binding signal (ETV7) was 1.45 fold enrichment (6-mer frequency, TF over GST control). For the same sequence, the binding signal (ELF5) was 1.86 fold enrichment (6-mer frequency, TF over GST control), the binding signal (ETV3) was 1.44 fold enrichment (6-mer frequency, TF over GST control) and the binding signal (ETV6) was 1.58 fold enrichment (6-mer frequency, TF over GST control).
